Data published in the supplement of paper PMC10849652.
The full data set covers some 8,800 targets. This sample favours those with a hit. About 0.5% of all pairs of compound and target were hits. A number with no mark means an inactive call.

What was measured:
Test in all cases: log2 fold change, soluble protein after heating vs DMSO (PISA); higher = thermal stabilisation; K562 lysate, 10 uM; active = over 0.2 and 3.5 SD of the protein, either way, in both replicates (recomputed)
erlotinib = compound: C#Cc1cccc(Nc2ncnc3cc(OCCOC)c(OCCOC)cc23)c1 [erlotinib]
Outline: (§1)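 Quantification was by TMTpro 16plex LC-MS/MS with equalised channel sums, applied to the supernatant after 21,000xg for 90 min. Samples were crude K562 extract at 1 mg/mL protein in PBS pH 7.4 with 1 mM MgCl2, treated with 10 μM compound for 30 min, heated for 3 min across 48°C-58°C, pooled and brought to 0.5% NP-40 at 4°C. Values are log-two fold changes in thermal stability relative to solvent controls, from duplicates.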

[1] = compound: C/C(=N\NC(=O)C1=CC(=CC=C1)S(=O)(=O)N2CCOCC2)/C3=C(C=CC(=C3)Cl)O
Outline: as §1

[2] = compound: C1=CC(=CC=C1C2=NC3=C(N2)C=C(C=C3)C(=O)N)OC4=CC=C(C=C4)Cl
Outline: as §1

[3] = compound: C1=CC2=C(C=CC(=C2)/C=C\3/C(=O)NC(=NCC4=CC=CS4)S3)N=C1
Outline: as §1

[4] = compound: C1=CC2=NC=CN=C2C=C1/C=C/3\C(=O)NC(=O)S3
Outline: as §1

[5] = compound: C1=CC=C(C=C1)C2=NC(=C(N2)C3=CC=NC=C3)C4=CC(=C(C=C4)Cl)O
Outline: as §1

[6] = compound: C1=CC=C2C(=C1)C3=NNC4=CC=CC(=C43)C2=O
Outline: as §1

[7] = compound: C1CCN(C1)C(=O)NC2=CC=CC(=C2)NC3=NC=C(C(=N3)NCCC4=CN=CN4)Br
Outline: as §1

[8] = compound: C1CN(CCC1(CC2=CC=C(C=C2)Cl)N)C3=NC=NC4=C3C=CN4
Outline: as §1

IRAK-1-4 Inhibitor I = compound: C1COCCN1CCN2C3=CC=CC=C3N=C2NC(=O)C4=CC(=CC=C4)[N+](=O)[O-] [IRAK-1-4 Inhibitor I]
Outline: as §1

ibrutinib = compound: C=CC(=O)N1CCC[C@@H](n2nc(-c3ccc(Oc4ccccc4)cc3)c3c(N)ncnc32)C1 [ibrutinib]
Outline: as §1

[9] = compound: CC(=O)c1cnc2ccc(-c3cc(Cl)c(O)c(Cl)c3)nc2c1N[C@H]1CC[C@H](CN(C)C)CC1
Outline: as §1

ralimetinib = compound: CC(C)(C)Cn1c(N)nc2ccc(-c3[nH]c(C(C)(C)C)nc3-c3ccc(F)cc3)nc21 [ralimetinib]
Outline: as §1

[10] = compound: CC(C)(O)CC(=O)NCCn1ccc2ncnc(Nc3ccc(Oc4cccc(C(F)(F)F)c4)c(Cl)c3)c21
Outline: as §1

[11] = compound: CC(C)C1=C2N=C(C=C(N2N=C1)NCC3=CC=CC=C3)NCCCCCCN
Outline: as §1

[12] = compound: CC1=C(C(CC(=O)N1)C2=CC=C(C=C2)C(F)(F)F)C(=O)NC3=C(C=C4C(=C3)C=NN4)F
Outline: as §1

[13] = compound: CC1=C(C2=C(C=C1)C(=O)C3=CC=CC=C3N2CCCN)C
Outline: as §1

[14] = compound: CC1=C(C=C(C=C1)NC(=O)C2=CC(=CC=C2)C(C)(C)C#N)NC3=CC4=C(C=C3)N=CN(C4=O)C
Outline: as §1

[15] = compound: CC1=C(C=C(C=C1)NC(=O)C2=CC(=CC=C2)N(C)C)NC(=O)C3=CC=C(C=C3)O
Outline: as §1

[16] = compound: CC1=CC=C(C=C1)SC2=C3C=C(SC3=CN=C2)C(=O)N
Outline: as §1

UniProt Q9NXU5, sequence (Q9NXU5 whole entry, looked up): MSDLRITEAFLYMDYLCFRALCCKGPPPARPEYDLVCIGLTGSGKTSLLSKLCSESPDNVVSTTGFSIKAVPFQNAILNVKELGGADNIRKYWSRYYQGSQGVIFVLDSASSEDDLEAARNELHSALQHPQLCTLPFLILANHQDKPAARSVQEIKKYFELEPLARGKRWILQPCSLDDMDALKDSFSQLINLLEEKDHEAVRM
UniProt Q9Y4X0, sequence (Q9Y4X0 whole entry, looked up): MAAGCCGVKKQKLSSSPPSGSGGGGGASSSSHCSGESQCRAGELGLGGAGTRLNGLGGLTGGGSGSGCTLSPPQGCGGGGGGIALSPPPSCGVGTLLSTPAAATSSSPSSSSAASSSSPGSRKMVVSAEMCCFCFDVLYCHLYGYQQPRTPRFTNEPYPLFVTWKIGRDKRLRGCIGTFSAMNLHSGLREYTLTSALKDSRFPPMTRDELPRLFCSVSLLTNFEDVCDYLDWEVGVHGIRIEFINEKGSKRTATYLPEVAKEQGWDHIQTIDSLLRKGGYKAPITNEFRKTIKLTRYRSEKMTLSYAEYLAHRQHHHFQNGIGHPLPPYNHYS
UniProt Q9BVK2, sequence (Q9BVK2 whole entry, looked up): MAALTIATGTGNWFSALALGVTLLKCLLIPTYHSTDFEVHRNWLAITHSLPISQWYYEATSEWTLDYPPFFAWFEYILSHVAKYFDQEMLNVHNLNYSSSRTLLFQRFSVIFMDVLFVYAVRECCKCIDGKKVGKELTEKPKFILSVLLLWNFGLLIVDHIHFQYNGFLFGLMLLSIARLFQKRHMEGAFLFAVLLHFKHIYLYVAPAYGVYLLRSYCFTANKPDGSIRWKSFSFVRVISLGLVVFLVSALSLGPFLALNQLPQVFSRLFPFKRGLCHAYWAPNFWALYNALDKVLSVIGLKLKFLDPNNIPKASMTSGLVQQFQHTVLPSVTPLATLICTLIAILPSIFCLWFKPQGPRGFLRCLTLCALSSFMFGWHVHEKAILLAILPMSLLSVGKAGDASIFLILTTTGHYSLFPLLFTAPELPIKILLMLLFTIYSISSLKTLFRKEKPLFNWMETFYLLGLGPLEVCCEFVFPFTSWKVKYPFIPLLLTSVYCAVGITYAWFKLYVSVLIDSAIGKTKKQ
UniProt Q8IZP0, sequence (Q8IZP0 whole entry, looked up): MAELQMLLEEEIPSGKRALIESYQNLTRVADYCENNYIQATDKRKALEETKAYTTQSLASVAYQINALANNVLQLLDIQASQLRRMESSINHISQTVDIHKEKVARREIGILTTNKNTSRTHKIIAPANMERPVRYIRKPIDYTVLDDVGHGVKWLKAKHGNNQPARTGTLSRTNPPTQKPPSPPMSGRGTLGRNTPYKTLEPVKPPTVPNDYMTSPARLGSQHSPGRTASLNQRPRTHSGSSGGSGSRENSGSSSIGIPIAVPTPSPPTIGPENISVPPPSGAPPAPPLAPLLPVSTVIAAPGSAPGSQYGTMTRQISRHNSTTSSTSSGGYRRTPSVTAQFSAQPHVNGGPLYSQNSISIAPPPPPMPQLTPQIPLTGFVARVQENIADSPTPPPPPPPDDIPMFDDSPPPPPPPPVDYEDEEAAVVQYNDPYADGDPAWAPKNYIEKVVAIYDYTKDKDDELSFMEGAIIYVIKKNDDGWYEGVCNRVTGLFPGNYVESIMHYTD
UniProt Q9NWB6, sequence (Q9NWB6 whole entry, looked up): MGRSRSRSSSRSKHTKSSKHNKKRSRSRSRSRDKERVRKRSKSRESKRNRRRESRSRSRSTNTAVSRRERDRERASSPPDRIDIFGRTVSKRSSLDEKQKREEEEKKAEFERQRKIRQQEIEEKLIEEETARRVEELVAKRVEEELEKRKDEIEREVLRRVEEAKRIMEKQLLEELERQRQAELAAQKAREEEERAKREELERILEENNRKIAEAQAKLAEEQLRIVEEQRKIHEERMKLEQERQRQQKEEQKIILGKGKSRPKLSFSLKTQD
UniProt O95870, sequence (O95870 whole entry, looked up): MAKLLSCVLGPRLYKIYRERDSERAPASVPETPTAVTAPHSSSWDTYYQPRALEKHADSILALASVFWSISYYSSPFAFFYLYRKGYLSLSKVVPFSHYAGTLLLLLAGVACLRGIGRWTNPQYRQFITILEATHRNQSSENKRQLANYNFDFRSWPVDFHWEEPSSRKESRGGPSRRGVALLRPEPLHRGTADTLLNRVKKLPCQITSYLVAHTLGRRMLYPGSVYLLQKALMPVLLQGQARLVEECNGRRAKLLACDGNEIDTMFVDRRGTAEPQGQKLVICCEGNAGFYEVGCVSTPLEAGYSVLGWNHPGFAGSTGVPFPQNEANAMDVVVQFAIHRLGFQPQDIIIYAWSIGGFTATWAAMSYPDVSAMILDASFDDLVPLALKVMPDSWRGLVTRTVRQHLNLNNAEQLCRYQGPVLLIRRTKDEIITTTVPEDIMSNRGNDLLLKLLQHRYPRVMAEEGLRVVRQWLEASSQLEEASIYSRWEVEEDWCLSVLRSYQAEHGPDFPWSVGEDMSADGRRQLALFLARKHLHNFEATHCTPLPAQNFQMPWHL
UniProt O60488, sequence (O60488 whole entry, looked up): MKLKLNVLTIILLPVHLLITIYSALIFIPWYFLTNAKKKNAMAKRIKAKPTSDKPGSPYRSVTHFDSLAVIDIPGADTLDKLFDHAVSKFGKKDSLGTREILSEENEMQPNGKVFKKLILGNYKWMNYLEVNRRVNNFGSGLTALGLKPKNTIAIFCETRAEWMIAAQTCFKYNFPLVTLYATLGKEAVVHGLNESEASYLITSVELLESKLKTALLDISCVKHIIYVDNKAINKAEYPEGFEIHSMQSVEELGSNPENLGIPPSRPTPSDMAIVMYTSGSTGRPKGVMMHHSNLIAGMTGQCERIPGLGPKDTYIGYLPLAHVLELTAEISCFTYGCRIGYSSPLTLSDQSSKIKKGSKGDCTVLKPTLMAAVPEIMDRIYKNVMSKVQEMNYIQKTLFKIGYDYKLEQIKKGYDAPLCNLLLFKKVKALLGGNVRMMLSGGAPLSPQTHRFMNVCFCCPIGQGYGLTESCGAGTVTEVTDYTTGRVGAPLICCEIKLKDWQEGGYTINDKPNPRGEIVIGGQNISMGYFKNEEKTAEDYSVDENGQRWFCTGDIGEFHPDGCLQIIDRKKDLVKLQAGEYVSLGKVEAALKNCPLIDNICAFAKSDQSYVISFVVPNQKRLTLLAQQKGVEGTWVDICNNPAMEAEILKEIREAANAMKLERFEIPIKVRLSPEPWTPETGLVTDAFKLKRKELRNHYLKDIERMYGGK
UniProt P42684, sequence (P42684 whole entry, looked up): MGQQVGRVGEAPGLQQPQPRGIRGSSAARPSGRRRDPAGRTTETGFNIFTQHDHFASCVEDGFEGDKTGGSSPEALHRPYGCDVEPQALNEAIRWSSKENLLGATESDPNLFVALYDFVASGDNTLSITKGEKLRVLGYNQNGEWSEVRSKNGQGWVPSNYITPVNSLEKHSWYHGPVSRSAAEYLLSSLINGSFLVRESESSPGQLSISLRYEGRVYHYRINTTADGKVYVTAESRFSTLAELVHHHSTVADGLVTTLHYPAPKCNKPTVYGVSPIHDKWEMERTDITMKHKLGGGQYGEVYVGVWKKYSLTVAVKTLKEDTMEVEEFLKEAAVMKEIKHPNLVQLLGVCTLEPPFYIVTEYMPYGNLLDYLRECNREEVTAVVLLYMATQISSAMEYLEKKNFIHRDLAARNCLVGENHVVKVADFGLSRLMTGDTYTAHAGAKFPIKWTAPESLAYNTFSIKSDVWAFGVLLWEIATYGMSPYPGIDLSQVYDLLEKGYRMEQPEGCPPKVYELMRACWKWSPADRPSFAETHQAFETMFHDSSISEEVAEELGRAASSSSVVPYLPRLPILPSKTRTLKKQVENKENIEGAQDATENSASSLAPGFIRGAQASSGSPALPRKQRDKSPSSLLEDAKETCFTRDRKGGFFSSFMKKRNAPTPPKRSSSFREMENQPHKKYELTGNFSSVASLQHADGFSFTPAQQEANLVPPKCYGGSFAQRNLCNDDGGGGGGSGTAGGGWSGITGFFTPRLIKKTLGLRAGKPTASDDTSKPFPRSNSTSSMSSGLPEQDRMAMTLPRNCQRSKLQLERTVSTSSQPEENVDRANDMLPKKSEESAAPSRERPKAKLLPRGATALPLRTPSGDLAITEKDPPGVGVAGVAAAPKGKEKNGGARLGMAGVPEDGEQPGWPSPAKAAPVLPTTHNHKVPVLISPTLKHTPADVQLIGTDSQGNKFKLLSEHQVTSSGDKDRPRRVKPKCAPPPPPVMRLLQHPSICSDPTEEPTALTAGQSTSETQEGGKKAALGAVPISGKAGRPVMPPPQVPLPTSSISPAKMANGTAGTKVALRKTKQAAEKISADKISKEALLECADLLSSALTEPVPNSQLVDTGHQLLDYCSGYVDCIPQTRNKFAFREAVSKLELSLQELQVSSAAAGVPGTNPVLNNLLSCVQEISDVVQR
UniProt P11310, sequence (P11310 whole entry, looked up): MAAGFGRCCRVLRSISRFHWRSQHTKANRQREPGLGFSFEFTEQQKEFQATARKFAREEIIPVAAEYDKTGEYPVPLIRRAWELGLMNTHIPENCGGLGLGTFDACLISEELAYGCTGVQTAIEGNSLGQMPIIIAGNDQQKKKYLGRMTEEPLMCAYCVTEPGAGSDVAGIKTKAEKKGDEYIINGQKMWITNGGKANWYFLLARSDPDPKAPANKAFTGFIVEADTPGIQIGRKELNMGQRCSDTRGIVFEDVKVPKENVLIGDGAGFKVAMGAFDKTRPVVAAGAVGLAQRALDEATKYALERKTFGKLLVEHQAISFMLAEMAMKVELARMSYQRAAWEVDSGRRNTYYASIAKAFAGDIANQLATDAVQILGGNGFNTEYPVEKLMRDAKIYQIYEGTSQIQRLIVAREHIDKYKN
UniProt P00568, sequence (P00568 whole entry, looked up): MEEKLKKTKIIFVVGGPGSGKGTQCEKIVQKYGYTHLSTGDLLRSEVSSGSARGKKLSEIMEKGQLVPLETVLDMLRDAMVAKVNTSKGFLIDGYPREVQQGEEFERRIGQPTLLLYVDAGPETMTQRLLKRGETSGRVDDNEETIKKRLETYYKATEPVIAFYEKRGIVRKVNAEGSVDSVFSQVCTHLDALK

Target | log2 fold change (erlotinib) | log2 fold change [1] | log2 fold change [2] | log2 fold change [3] | log2 fold change [4] | log2 fold change [5] | log2 fold change [6] | log2 fold change [7] | log2 fold change [8] | log2 fold change (IRAK-1-4 Inhibitor I) | log2 fold change (ibrutinib) | log2 fold change [9] | log2 fold change (ralimetinib) | log2 fold change [10] | log2 fold change [11] | log2 fold change [12] | log2 fold change [13] | log2 fold change [14] | log2 fold change [15] | log2 fold change [16]
ABI1 isoform 9 (UniProt Q8IZP0) | -0.014 | -0.003 | 0.025 | 0.01 | -0.007 | 0.009 | -0.014 | 0.006 | 0.004 | -0.021 | 0.034 | 0.023 | -0.031 | -0.005 | 0.031 | -0.02 | -0.008 | 0.024 | -0.012 | 0.003
ACIN1 isoform 5 (UniProt Q9UKV3) | -0.011 | -0.025 | -0.023 | -0.028 | -0.037 | 0.001 | -0.001 | -0.006 | -0.007 | -0.006 | -0.004 | -0.015 | -0.011 | -0.028 | -0.021 | -0.024 | -0.001 | -0.042 | 0.003 | -0.016
ACSL4 (UniProt O60488) | 0.004 | -0.074 | -0.053 | 0.062 | 0.022 | -0.014 | -0.032 | -0.065 | -0.007 | 0.04 | 0.035 | -0.012 | 0.051 | -0.022 | -0.015 | 0.027 | -0.079 | -0.044 | 0.052 | 0.021
ABHD17A isoform 2 (UniProt Q96GS6) | -0.016 | -0.046 | 0.081 | 0.025 | 0.022 | -0.009 | -0.07 | -0.023 | 0.025 | 0.006 | -0.03 | 0.011 | 0.039 | -0.035 | 0.032 | -0.042 | -0.065 | -0.023 | -0.097 | -0.098
ASCC2 (UniProt Q9H1I8) | 0.04 | -0.106 | -0.077 | 0.083 | 0.029 | -0.016 | -0.048 | -0.054 | 0.037 | -0.042 | -0.328 (active) | 0.029 | 0.057 | -0.041 | 0.012 | 0.004 | 0.02 | 0.01 | 0.064 | -0.01
AGO4 (UniProt Q9HCK5) | -0.038 | -0.008 | 0.031 | -0.02 | -0.031 | 0.009 | -0.015 | 0.009 | 0.016 | -0.009 | 0.034 | -0.035 | 0.022 | -0.011 | -0.049 | 0.025 | 0.05 | 0 | -0.013 | -0.024
AKR1B1 (UniProt P15121) | -0.044 | -0.001 | -0.006 | 0.012 | -0.009 | -0.047 | -0.044 | -0.043 | -0.003 | -0.021 | 0.023 | -0.015 | 0.031 | -0.029 | -0.033 | -0.013 | 0.091 | -0.038 | 0.028 | 0.004
AP3D1 isoform 5 (UniProt O14617) | -0.013 | -0.004 | -0.006 | 0.011 | 0.001 | -0.007 | -0.015 | -0.015 | -0.001 | -0.003 | 0.033 | -0.012 | 0.028 | -0.012 | -0.007 | -0.014 | -0.024 | 0.011 | 0.01 | 0.006
ALG8 (UniProt Q9BVK2) | 0.022 | -0.102 | -0.082 | 0.018 | 0.016 | -0.062 | -0.001 | 0.053 | 0.012 | -0.007 | 0.017 | -0.013 | 0.013 | 0.036 | -0.028 | -0.005 | 0.054 | 0.027 | -0.011 | -0.003
AK1 (UniProt P00568) | -0.023 | 0.002 | 0.014 | -0.036 | 0.002 | -0.004 | 0.047 | 0.067 | -0.003 | -0.002 | -0.001 | 0.006 | 0.006 | -0.021 | -0.029 | -0.008 | 0.043 | -0.024 | -0.002 | 0.009
AMMECR1 (UniProt Q9Y4X0) | 0.007 | 0.003 | 0.019 | -0.045 | 0.004 | -0.009 | -0.001 | 0.009 | 0.019 | 0.002 | -0.021 | -0.008 | 0.006 | -0.016 | 0.014 | 0.009 | -0.01 | -0.003 | -0.027 | -0.039
ARGLU1 (UniProt Q9NWB6) | -0.008 | 0.069 | -0.039 | 0.009 | -0.034 | -0.057 | -0.002 | 0.003 | -0.047 | 0.025 | 0.027 | -0.034 | -0.027 | 0.015 | 0.005 | -0.008 | 0.026 | -0.027 | -0.022 | 0.019
ACADM isoform 2 (UniProt P11310) | -0.088 | 0.049 | -0.034 | 0.23 | 0.085 | 0.101 | -0.032 | -0.032 | -0.003 | -0.007 | 0.151 | 0.026 | -0.015 | -0.047 | 0.396 (active) | -0.041 | -0.004 | -0.055 | -0.019 | 0.046
ABL2 (UniProt P42684) | -0.046 | 0.068 | 0.053 | -0.014 | -0.013 | 0.045 | -0.003 | -0.065 | -0.141 | -0.068 | 0.586 (active) | 0.078 | 0.005 | 0.002 | 0.002 | -0.057 | -0.112 | 0.154 | 0.093 | -0.046
ARL15 (UniProt Q9NXU5) | -0.035 | 0.004 | -0.009 | 0.011 | 0.079 | -0.033 | 0.005 | 0.004 | -0.031 | 0.038 | -0.015 | 0.048 | -0.012 | -0.05 | 0.015 | 0.005 | 0.005 | 0.001 | 0.033 | -0.005
ABHD16A (UniProt O95870) | -0.009 | -0.047 | 0.03 | 0.046 | -0.042 | 0.015 | -0.016 | 0.014 | 0.064 | -0.006 | -0.01 | 0.004 | 0.029 | 0.018 | 0.027 | -0.022 | 0.03 | -0.031 | -0.077 | -0.011
